# Source: PubChem BioAssay
# TRPML1 inh: inhibitors of human TRPML1 channel | TRPML1-inducible cells, Ca2+ dye fluorescence, FDSS; stronger effect = lower value; inhibition of EC80 agonist-evoked calcium signal | AID 624415 | 390,000 compounds, 0.02% hits | Q9GZU1 | activity change, negative = inhibition, % (concentration not given with the values); in the data active means activity change below about -50%; inconclusive means between about -30% and that limit;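 further: stimulus is agonist 54-4 at its EC80 concentration; on the % scale 0 is the no-effect control and ±100 the full control effect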
#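 TRPML1-DL cells, Tet-induced overnight (~16 h, 37 °C) at 1,500 cells/well, were loaded with Ca8 no-wash dye plus quencher for 45-90 min at room temperature. Compounds were pinned during FDSS kinetic reading; agonist 54-4 at EC80 (4 uM final) then added.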
# GLP-1R inv ag: inverse agonists of human GLP-1 receptor | P43220 | Potency, µM (series often up to 38.3 µM), without a hit: at the highest dose activity change, negative = inhibition, most hits filed as inhibitors | HEK293 GLP-1R CRE-luciferase, luminescence, 24 h; GLP-1R form is constitutively active | 410,000 compounds, 1.6% hits | AID 624417; further: potency means the concentration at half of the fitted maximal effect; on the % scale 0 is the no-effect control and ±100 the full control effect; nearly all actives have a fitted effect of over 55% in size
# Target sequence (P43220 whole entry, looked up): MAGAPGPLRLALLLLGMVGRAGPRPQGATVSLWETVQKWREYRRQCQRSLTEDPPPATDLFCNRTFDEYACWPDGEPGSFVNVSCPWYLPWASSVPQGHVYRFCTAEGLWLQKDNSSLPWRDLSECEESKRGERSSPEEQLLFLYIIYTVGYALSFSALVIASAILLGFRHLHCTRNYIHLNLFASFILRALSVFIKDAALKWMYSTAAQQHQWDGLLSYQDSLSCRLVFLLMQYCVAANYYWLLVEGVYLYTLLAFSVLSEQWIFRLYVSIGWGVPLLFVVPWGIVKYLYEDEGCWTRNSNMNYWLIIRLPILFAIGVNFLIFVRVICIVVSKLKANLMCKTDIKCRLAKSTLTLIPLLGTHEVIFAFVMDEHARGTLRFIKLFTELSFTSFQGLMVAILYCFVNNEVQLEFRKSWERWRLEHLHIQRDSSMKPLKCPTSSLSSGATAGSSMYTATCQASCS
#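 Constitutively active GLP-1R drives a cAMP-responsive luciferase in stably transfected HEK293 cells; test compounds are added after overnight (12 h) attachment and left 24 hr, and signal loss in luminescence marks inhibition.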
# HEK293 tox: cytotoxicity counter-screen for GLP-1 receptor inverse agonists; 410,000 compounds, 0.13% hits; HEK293 cAMP-luciferase reporter cells, luminescence, 24 h; Potency, µM (series often up to 38.3 µM), for inactives: top-dose activity change, negative = inhibition, hits mostly inhibitors; AID 624418;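 further: loss of luciferase light is scored as toxicity; potency means the concentration at half of the fitted maximal effect; on the % scale 0 is the no-effect control and ±100 the full control effect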
#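 MLSMR compounds, 24 hr on cells at 37 deg C/5% CO2; luminescence after luciferase reagent (12 min RT). Inhibition counted as the undesired cytotoxic outcome.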
# GLP-1R agonist: activates the human GLP-1 receptor. HEK293 GLP-1R CRE-luciferase, luminescence, 4-6 h; cells express a hypersensitive GLP-1R form. AID 624172. Potency, µM (series often up to 45.6 µM), for inactives: at the top dose activation, usual class: activators. P43220. 380,000 compounds, 0.007% hits; further: potency means the concentration at half of the fitted maximal effect; % of control where 0% means no effect
# TRPML1 ag: activates the human TRPML1 channel | Q9GZU1 | TRPML1-expressing cells, Ca2+ dye fluorescence, FDSS | activation, % (concentration not given with the values) | 410,000 compounds, 0.12% hits | AID 624414; in the data active means activation above about 50%; inconclusive means mostly about 30% to 49%; further: 0% is about no effect
#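 Tet-induced TRPML1-DL cells, 1,500 per well, cultured overnight, were loaded with a no-wash Ca2+ dye for 45–90 min. Calcium fluorescence was recorded on the FDSS for 110 s after compound addition, before the EC80 agonist (4 uM 54-4) was added.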
# An asterisk follows results filed as active; ? = inconclusive; . = no result shown. An excerpt weighted towards active compounds, which were near 1.8% of everything screened. Unless noted, the call rests on the fitted dose curve; in most records, active means well fitted curve in the direction sought with a large enough effect; inconclusive means small, poorly fitted or top-dose-only effect, or another doubt; inactive means no such curve, though single readings can be large; an effect the other way counts as inactive or inconclusive.
SMILES,TRPML1 inh,GLP-1R inv ag,HEK293 tox,GLP-1R agonist,TRPML1 ag
CCN(c1ccccc1)S(=O)(=O)c1ccc(NCC2COc3ccccc3O2)nc1 (configuration not stated),15.0,5.01µM*,-8.7%,4.5%,5.8
COc1ccc2noc3c2c1C(=O)c1ccccc1-3,1.3,?,?,12.2%,79.3*
O=C(O)CSC1=NS(=O)(=O)c2ccccc21,.,.,.,.,0.3
NC(Cc1ccccc1)c1csc(Nc2ccc(C(=O)c3ccccc3)cc2)n1 (configuration not stated),49.7,10µM*,?,-3.1%,4.0
Cn1cc(CNCc2ccccc2OCC(O)CN2CCc3ccccc3C2)cn1 (configuration not stated),-13.1,8.91µM*,?,-2.2%,-0.5
O=C(Nc1nnc(-c2ccccc2Cl)o1)c1nc2ccccc2s1,1.8,?,14.6%,3.1%,65.5*
CC(C)(C)n1ncc2c(=O)n(Cc3ccc(-c4ccccc4C#N)cc3)cnc21,-7.4,.,.,.,2.0
COc1ccc(N(Cc2cccs2)C(=O)COc2cccc(C)c2C)cc1,-2.5,?,-7.3%,.,2.3
O=C(NC(c1ccc(Cl)cc1)c1ccsc1)C1CCN(Cc2ccc(Oc3ccccc3)cc2)CC1 (configuration not stated),.,10µM*,-23.7%,1.7%,0.4
Nc1cc(N)[nH]c(=S)n1,.,.,.,.,-0.3
Cc1ccc(S(=O)(=O)N2CCOC2C(Cl)(Cl)Cl)cc1 (configuration not stated),.,10µM*,2.6%,1.1%,.
Cc1noc(Cn2c(=O)c3ccccc3n(CC(=O)Nc3ccc(C(C)C)cc3)c2=O)n1,-8.8,2.9%,0.5%,.,-0.6
CCC(=O)N1CCc2cc(S(=O)(=O)CCC(=O)Nc3ccc(OC(F)(F)F)cc3)ccc21,-5.5,-7.6%,-2.6%,-1.7%,0.0
CCCCN(C)CCCNC(=O)Cn1ncc2c3ccccc3n(Cc3ccccc3F)c2c1=O,-18.5,-13.8%,11.6%,.,1.4
Cc1cc(N2CCCCC2C)nc(-c2ccccc2O)n1 (configuration not stated),-1.0,11.2µM*,-1.0%,21.6%,2.0
C=CCNC(=S)NNc1nc2c(c(=O)[nH]1)C1(CCCCC1)Cc1ccccc1-2,-9.7,10µM*,-17.2%,-0.3%,1.2
CCOC(=O)C1=C(C)N(CC)C(=S)NC1c1ccc(Cl)cc1 (configuration not stated),5.8,10µM*,?,1.6%,4.9
Cc1cc(C)cc(NC(=O)C2CCN(S(=O)(=O)c3cccc(-c4noc(C)n4)c3)CC2)c1,9.5,?,-3.4%,.,1.8
COCCN1C(=O)c2[nH]nc(-c3ccccc3O)c2C1c1ccc(Cl)c(Cl)c1 (configuration not stated),-12.1,?,-22.9%,.,3.2
COc1cccc(O)c1CN1CCCC(C(=O)c2cccc(C(F)(F)F)c2)C1 (configuration not stated),-4.0,12.6µM*,?,20.0%,1.1
COc1ccc(-c2cn3cccnc3n2)cc1NC(=O)c1cc(C)cc(C)c1,-10.2,14.0%,-8.1%,.,0.1
COc1ccc(OC)c2c(/C=C/c3c(C)[nH]c4ccccc34)ccnc12,.,.,.,.,0.8
Cc1ccc(N2C(=O)N(CC(=O)Nc3cc(C)cc(C)c3)C(=O)C2C)cc1 (configuration not stated),-4.8,3.98µM*,-8.9%,23.1%,2.3
CC(C)(C)c1ccc(C(=O)NCC2CCCN2S(=O)(=O)c2ccccc2)cc1 (configuration not stated),24.0,5.01µM*,-20.5%,6.2%,3.9
CCOC(=O)c1c(C)[nH]c(C(=O)OCC(=O)N2c3ccccc3CC2C)c1C (configuration not stated),0.5,8.91µM*,-16.8%,-1.0%,-0.5
SMILES,TRPML1 inh,GLP-1R inv ag,HEK293 tox,GLP-1R agonist,TRPML1 ag
CCOC(=O)c1cc(-c2ccc(OC)cc2)n(CCC(=O)NCc2ccccc2OC)c1C,2.1,?,4.6%,.,0.7
O=C(COc1ccc(/C=C\[N+](=O)[O-])cc1)N1CCOCC1,12.5,4.0%,5.4%,-3.0%,0.2
NC(=O)Nc1cccc2ccccc12,5.1,5.1%,-6.3%,0.5%,-0.3
CCC1CN(C(=O)NCc2cccc(OC)c2)c2cc(Cl)ccc2O1 (configuration not stated),-9.2,11.2µM*,0.0%,12.8%,3.8
Cc1ccc(O)c(CNc2nc3ccccc3n2C(C)C)c1,6.8,?,3.0%,-0.4%,0.1
CC(=O)c1ccc(NC(=O)C(C)n2nc(-c3ccccc3)c3cc(Cl)ccc32)cc1 (configuration not stated),1.2,6.31µM*,-28.5%,-6.4%,0.1
COc1ccc(C2Nc3ccc(NC(C)=O)cc3C(=O)N2Cc2cccc(Cl)c2)cc1COc1ccc(NC(C)=O)cc1 (configuration not stated),.,.,.,.,0.0
Clc1ccccc1CSc1nc2ccncc2[nH]1,-0.1,-1.6%,-2.7%,5.0%,0.7
CCOc1ccc(NC(=O)C(=O)NCC(c2cccnc2)N2CCc3ccccc32)cc1 (configuration not stated),-14.1,?,-15.9%,.,0.3
COc1cc2c(c(OC)c1OC)-c1c(cc3c(c1OC)OCO3)C[C@@H](C)[C@](C)(O)C2,.,.,.,4.1%,.
CCCN(CCC)C(=O)Cn1c(=O)n(Cc2ccc(C(=O)NCCc3ccc(Cl)cc3)cc2)c(=O)c2ccccc21,-6.0,10.2%,1.5%,-1.3%,-0.3
CC(=O)c1ccc(NC(=S)N(CCCN(C)C)Cc2ccccc2)cc1,-17.1,?,-6.7%,7.3%,0.1
CCOC(=O)CC(=O)CSc1nc2cc(C)ccc2cc1C,-5.1,10µM*,-5.1%,19.7%,2.0
CN1C2CCC1CC(NC(=O)n1c(=O)[nH]c3ccccc31)C2 (configuration not stated),.,.,.,4.0%,.
CCCN(CCC)c1nc(-c2ccccc2F)nc2ccccc12,-14.9,0.5%,2.9%,.,1.2
CC(C)n1c(Nc2ccccc2)nc2ccccc21,11.3,11.2µM*,-9.5%,3.4%,0.3
O=C(c1ccc2c3c(cccc13)CC2)C1CCCN(Cc2cccnc2)C1 (configuration not stated),17.4,?,6.7%,21.1%,0.3
COc1cc(Cl)c(CN2CCCC(CO)(Cc3cccc(Cl)c3)C2)cc1OC (configuration not stated),-4.5,8.91µM*,-14.4%,5.3%,1.6
C=CCC1(CC=C)CCCN1C(=O)c1cc(COc2cccc(C(F)(F)F)c2)on1,35.9,10µM*,-4.6%,3.6%,1.2
Cc1ccc(NS(=O)(=O)c2ccc(C(=O)N3CCC3)cc2)cc1,-2.2,-18.9%,4.7%,11.4%,0.1
COC(=O)C1=C(C)NC(COC(N)=O)=C(C(=O)OC(C)C)C1c1cccc(Cl)c1Cl (configuration not stated),.,.,.,-5.1%,.
